HSF1 inh – HSF1 inhibition; activity change, negative = inhibition, % at 7.5 µM (by protocol); 0.77% of 300,000 active; AID 2098; NIH3T3-HGL HSE-luciferase, MG132-induced, luminescence 8 h; hits give low values;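 active = more than half of replicate wells show activity change below -50%, luminescence cut by over half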;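 also: luciferase reports HSF-1 transcriptional activity via heat shock element; 0% = median of DMSO wells and -100% = zero luminescence signal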
AHR act – human AHR activation | 2.5% of 320,000 active | AID 2796 | activation, % at 5 µM | AHR-responsive luciferase reporter cells, luminescence | P35869; in the data active = activation above about 47%;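 also: 0% = vehicle wells and 100% = reference agonist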
Target sequence (P35869 whole entry, looked up): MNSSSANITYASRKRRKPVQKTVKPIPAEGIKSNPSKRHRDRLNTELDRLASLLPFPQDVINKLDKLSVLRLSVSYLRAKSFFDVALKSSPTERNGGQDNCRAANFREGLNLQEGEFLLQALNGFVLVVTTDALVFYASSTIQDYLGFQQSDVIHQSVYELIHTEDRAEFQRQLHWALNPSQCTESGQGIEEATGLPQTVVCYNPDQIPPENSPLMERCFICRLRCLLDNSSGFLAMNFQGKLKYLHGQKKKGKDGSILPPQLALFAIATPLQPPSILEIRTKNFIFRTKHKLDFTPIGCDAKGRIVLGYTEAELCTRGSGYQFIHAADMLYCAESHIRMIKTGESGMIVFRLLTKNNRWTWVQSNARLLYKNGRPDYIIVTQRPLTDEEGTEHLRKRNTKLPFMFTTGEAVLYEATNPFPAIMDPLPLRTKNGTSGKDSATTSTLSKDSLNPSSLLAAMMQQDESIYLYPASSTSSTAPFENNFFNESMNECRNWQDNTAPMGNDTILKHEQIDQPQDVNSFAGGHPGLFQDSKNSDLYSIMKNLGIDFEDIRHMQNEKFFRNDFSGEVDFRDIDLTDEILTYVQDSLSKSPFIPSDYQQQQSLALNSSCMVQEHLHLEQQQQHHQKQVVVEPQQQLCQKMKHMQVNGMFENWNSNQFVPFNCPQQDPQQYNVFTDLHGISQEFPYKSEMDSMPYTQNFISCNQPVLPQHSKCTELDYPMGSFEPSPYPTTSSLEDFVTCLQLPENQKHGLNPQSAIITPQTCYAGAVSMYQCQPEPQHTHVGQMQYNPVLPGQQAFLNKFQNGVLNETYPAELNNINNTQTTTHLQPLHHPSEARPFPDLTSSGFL
HSF1 activator – increases HSF-1 driven luciferase reporter signal | NIH3T3-HGL HSF-1 luciferase reporter, MG132, 8 h; 100% = twice DMSO control signal | AID 504408 | activation, % at 9 µM | 1.7% of 300,000 active;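 active = mean replicate activation of at least 50% with a set share of replicates each reaching 50%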;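 also: 0% = median of the neutral control wells and 100% = twice that signal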
GAA850 FXN act – increases GAA850 frataxin promoter reporter activity; activation, % at 6 µM; HEK293 lucGAA850 FXN promoter luciferase reporter, 24 h; percent of 10 µM SAHA response; AID 540364; 0.56% of 360,000 active;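 active = activation above the average of all compounds screened plus 3 SD, cutoff fixed separately per campaign, cut at about 7.5% in these data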;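 also: 0% = DMSO wells and 100% = 10 µM SAHA wells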
* = called active by the depositor; . = no result given. Hits are enriched below; roughly 4.6% of the tested compounds scored in any of these assays.

SMILES | HSF1 inh | AHR act | HSF1 activator | GAA850 FXN act
CCCCOc1ccc(N2C(=O)CC(N(O)c3ccccc3)C2=O)cc1 (configuration not stated) | 55 | 1 | 107* | -1
O=C(NN=Cc1c[nH]c2ccccc12)NN=Cc1c[nH]c2ccccc12 | . | . | . | 2
O=C(O)C1CC(=O)N(CCc2c[nH]c3ccccc23)C1 (configuration not stated) | 1 | 6 | -2 | -1
O=C(O)c1cccc2c(-c3ccccc3)c(-c3ccccc3)[nH]c12 | 0 | 0 | 3 | 1
CCCCN1c2cc(C)c(O)cc2C(C(=O)OCC)C1C (configuration not stated) | 44 | 48* | 39 | .
Cc1cc(C)n(C(=O)C(C)n2nc([N+](=O)[O-])c(Br)c2C)n1 (configuration not stated) | 2 | 2 | -2 | 1
Cc1cc(NC(=O)CSCC(=O)Nc2cc(C(F)(F)F)ccc2N2CCOCC2)no1 | . | 0 | . | 1
COC(=O)c1cn(NC(=O)Cc2ccc(OC)c(OC)c2)c(=O)c2ccccc12 | . | 2 | . | 1
Cc1ccn2c(NC3CCCC3)c(-c3ccccn3)nc2c1 | 1 | 77* | -10 | 5
COc1ccc(/C=N/NC(=O)c2c(C)n(C)c3ccc(OC)cc23)c(OC)c1 | 5 | 17 | 5 | 0
C/C(=N\NC(=O)CCC(=O)N/N=C(\C)c1ccc(C)o1)c1ccc(C)o1 | -10 | 74* | 7 | -1
CCc1ccc(NC(=O)CSc2nc3ccccc3c(=O)n2CCCC(=O)N2CCCC2)cc1 | 6 | 12 | 13 | 0
COc1cccc(C(=O)O/N=C(\N)c2ccccn2)c1 | -87* | 22 | -89 | -1
COc1ccccc1OCC#CCn1ccnc1 | -3 | 60* | -8 | -1
N#Cc1cc(C(=O)c2ccccc2O)cn(-c2ccc(Cl)cc2)c1=O | -1 | 8 | 8 | 0
Cc1ccc(NC2CNC(=O)NC2=O)cc1C (configuration not stated) | . | . | . | -1
Cc1ccc(C(=O)Oc2oc(-c3ccccc3)nc2C=Nc2ccc(N(C)C)cc2)cc1 | 89 | 58* | 144* | 3
CC1(Oc2ccc(Cl)cc2)CCN(Cc2ccc(OC(F)(F)F)cc2)C1 (configuration not stated) | . | . | . | -1
CCCn1nc(NC(C)=O)c2cc3cccc(C)c3nc21 | -10 | 48* | 17 | 2
COc1c(Cl)cc(Cl)cc1C(=O)Nc1ccccc1N1CCN(C(C)=O)CC1 | -5 | 1 | 8 | 1
O=C1C=C(Nc2ccccc2C(=O)O)c2ccccc2C1=O | 64 | 52* | 93* | 1
Nc1ccc(N=Nc2ccccc2O)c(N)c1 | -1 | 72* | -4 | 2
CCOC(=O)C1=C(C)NC(C)=C(C(=O)OCC)C1/C=C/c1ccccc1OC | 26 | 13 | 67* | 1
Cc1cccc(NC(=S)c2nc3ccccc3s2)c1 | 0 | 76* | 15 | 2
COc1cccc(C(=O)NCc2ccc3c(c2)OCO3)c1OC | -1 | . | 4 | 3
SMILES | HSF1 inh | AHR act | HSF1 activator | GAA850 FXN act
CC(/C=C1\SC(=S)N(CCC(=O)Nc2ccccc2O)C1=O)=C\c1ccccc1 | -69* | 3 | -69 | -2
C=C(C)CN(CC)C(=O)CC1C(=O)NCCN1C (configuration not stated) | -2 | -1 | -25 | 2
Cc1onc(-c2c(F)cccc2Cl)c1C(=O)c1ccc(F)cc1 | -8 | -3 | 4 | -1
CC(C)(C)c1ccc(C(=O)OCC(=O)Nc2sc3c(c2C#N)CCC3)cc1 | -37 | -1 | -51 | 4
Cc1csc(NC(=O)CSCC(=O)Nc2ccccc2)n1 | 1 | 2 | 26 | 1
Cc1ccc(N2Cc3ccccc3OC(C)C2=O)cc1 (configuration not stated) | 27 | 3 | 55* | -1
O=C(Cn1nc(-c2ccc(Cl)cc2)ccc1=O)NCc1ccc2c(c1)OCO2 | -1 | 54* | 9 | 1
COc1ccc(C(CC(=O)O)NC(C)=O)cc1OC (configuration not stated) | -4 | 4 | -2 | 2
COc1ccc(NS(=O)(=O)c2cccc(C(=O)NCC3CCCO3)c2)cc1 (configuration not stated) | 1 | 2 | -5 | -1
CCOC(=O)Cc1c(C)nc2cc(-c3ccc(Cl)cc3)[nH]n2c1=O | 0 | 58* | 26 | 3
Cc1cc(N)cc(C)c1-c1c(Br)cc(N)cc1Br | . | . | . | -2
COc1cc(-c2cc(C(=O)Nc3ccc(C)c(S(=O)(=O)N4CCOCC4)c3)c3ccccc3n2)cc(OC)c1OC | . | 4 | . | -4
COc1ccc(S(=O)(=O)N2CCCC(C(=O)NCCC3=CCCCC3)C2)cc1 (configuration not stated) | 8 | -2 | 35 | -1
Cc1ccc2nc(SCC(=O)c3cc(C)n(C)c3C)[nH]c2c1 | 5 | 52* | 20 | 0
COc1cc(-c2nc3n(n2)C(c2ccc(F)cc2)C2=C(CCCC2=O)N3)cc(OC)c1OC (configuration not stated) | 2 | 82* | 0 | 1
CCOC(=O)c1c(NC(=O)CSc2c[nH]c3ccccc23)sc2c1CCCC2 | 10 | 17 | 34 | 1
COc1cc(/C=C2\SC(=S)N(Nc3ccccc3)C2=O)ccc1O | 39 | 3 | 31 | 3
CCOC(=O)c1ccc(NC(=O)N2CCN(S(C)(=O)=O)CC2)cc1 | -53* | 4 | -59 | 1
Cc1cccc(NC2(C(F)(F)F)N=C(c3ccccc3)NC2=O)n1 (configuration not stated) | -57* | -3 | -64 | -2
NC(=O)c1ccccc1N/C=C/C(=O)c1ccc(Cl)cc1Cl | 20 | . | 66* | 4
O=C1Nc2ccccc2/C1=C/c1cccnc1 | -2 | 13 | -1 | 1
CCNc1nc(Cl)nc(-c2cn(-c3ccccc3)c3ccccc23)n1 | 2 | 62* | -1 | 1
O=C1C=C(Nc2ccccc2)C(=O)c2ccccc21 | 61 | 11 | 96* | 3
COc1ccc(NC(=O)c2c(NC(=O)CNCc3ccco3)sc3c2CCC3)cc1 | 8 | 53* | 8 | -1
Cc1c(NC(=O)c2ccc3nsnc3c2)cccc1[N+](=O)[O-] | 2 | 52* | 0 | 2
SMILES | HSF1 inh | AHR act | HSF1 activator | GAA850 FXN act
CN(Cc1nccs1)C(=O)c1ccc(OC2CCN(CCc3ccccc3)CC2)cc1 | 1 | 0 | -1 | 1
Cc1ccc(C(=O)NCc2ccc3c(c2)OCO3)cc1Cl | -8 | 20 | -22 | 4
COc1ccc(NS(=O)(=O)c2cccc(C(=O)N/N=C(\C)c3ccc(-n4ccnc4)cc3)c2)cc1 | -7 | 20 | 1 | 3
COc1ccc(C)cc1NC(=O)c1ccc(NS(=O)(=O)c2cccc3cccnc23)cc1 | 1 | 12 | -2 | 7
Cc1c(CC(=O)N[C@@H](C)C(=O)O)c(=O)oc2cc3occ(-c4ccccc4)c3cc12 | -14 | -1 | 5 | -1
COc1ccc(/C=C/C(=O)Nc2ccccc2C(=O)O)cc1OC | -56* | -8 | -59 | -9
Cc1nc(NC(=O)c2cc(-n3cnnc3)ccc2Cl)ccc1Br | -1 | 10 | 9 | -1
O=S(=O)(c1ccccc1)c1cnc(-c2ccccc2)nc1N1CCCC1 | 0 | 1 | 0 | 4
O=C(C[n+]1cccc(CNC(=O)c2ccc(OC(F)F)cc2)c1)Nc1cc(C(F)(F)F)ccc1Cl | -2 | 0 | -7 | 1

High-throughput results as filed in PubChem BioAssay.
